# Source: PubChem BioAssay
# Several values for one entry are separate records, joined by “and”; a condition that tells them apart may be missing. Equal values may be shown once. Records with an inconclusive call do not appear. For part of these data: Results with a measured potency or affinity are listed apart. Activity calls are given as the source filed them. Unless noted, the rule behind the calls is not given here.
# Columns and labels:
# [1] = restoration of touch response, mutant HTT neurons – whole organism, C. elegans mechanosensory neurons, N-terminal huntingtin (AID 1599); details: C. elegans polyQ-huntingtin mechanosensory neurons, stronger effect = higher value
# [2] = GFP-Q80 aggregate reduction, neuronal-like cells, cell-based, NGF-treated PC12, GFPQ80 (AID 1614); details: PC12 NGF-treated GFP-polyQ80 inclusion reduction;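 note: lower means fewer inclusions and 0 means no inclusions at all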
# [3] = 75Q-TubH aggregate inhibition, S. cerevisiae, yeast (AID 1616); details: S. cerevisiae 75Q-TubH polyglutamine aggregation suppression; stronger effect = higher value
# [4] = viability loss in pontine glioma line – cell-based, SU-DIPG-XVII, MIPE5.0, CellTiter-Glo, qHTS, dose response (AID 1347060; cut-off not given, nearly all actives have AC50 up to about 26 µM;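 for AC50: cells exposed to compound for 48 hours before viability readout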); details: CellTiter-Glo ATP luminescence
# [5] = viability loss in pontine glioma line – cell-based, SU-DIPG-XIII, MIPE4.0, CellTiter-Glo, qHTS, dose response (AID 1347061; cut-off not given, nearly all actives have AC50 up to about 37 µM;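 note: cells exposed to compound for 48 hours before readout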); details: CellTiter-Glo ATP luminescence
# [6] = viability loss in pontine glioma line – cell-based, JHH-DIPG-1, MIPE4.0, CellTiter-Glo, qHTS, dose response (AID 1347062; cut-off not given, nearly all actives have AC50 up to about 27 µM;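 for AC50: cells exposed to compound for two days before readout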); details: JHH-DIPG-1 viability, CellTiter-Glo ATP luminescence
# [7] = viability loss in pontine glioma line – cell-based, SU-DIPG-IV, MIPE4.0, CellTiter-Glo, qHTS, dose response (AID 1347063; cut-off not given, nearly all actives have AC50 up to about 30 µM;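 note: compound exposure lasted 48 hours before the viability readout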); details: CellTiter-Glo ATP luminescence
# [8] = growth inhibition of DIPG cells – cell-based, MIPE4.0 library, CellTiter-Glo luminescence, qHTS (AID 1347066; cut-off not given, nearly all actives have AC50 up to about 30 µM;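 note: cells exposed to compound for 48 hours before readout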); details: SU-DIPG-VI viability, CellTiter-Glo ATP luminescence
# [9] = JHH-DIPG-1 glioma cell viability, MIPE5.0 library, CellTiter-Glo luminescence, qHTS (AID 1347067; cut-off not given, nearly all actives have AC50 up to about 26 µM;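 note: cells exposed to compound for 48 hours before readout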); details: JHH-DIPG-1 glioma viability, CellTiter-Glo ATP luminescence
# [10] = growth inhibition of DIPG cells – cell-based, MIPE5.0 library, qHTS (AID 1347068; cut-off not given, nearly all actives have IC50 up to about 30 µM); details: SU-DIPG-XXV viability
# [11] = compounds altering viability of human ES cells (AID 493140); details: human embryonic stem cell survival screen; stronger effect = higher value;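 note: cells exposed to compounds for four days before counting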
# [12] = system: Hepatitis C virus NS3 helicase; assay: blockers of NS3h binding to ssDNA – biochemical, fluorescence polarization, LOPAC1280 library, primary screen (AID 687035; in the data active = inhibition above about 37%); details: Purified HCV NS3 helicase, Cy5-dT15 ssDNA binding fluorescence polarization; stronger effect = higher value; concentration not given here
# [13] = compounds altering Cy5-DNA-NS3h complex signal – biochemical, LOPAC1280, artefact control for HCV NS3 helicase inhibitor project (AID 687037); details: Cy5-DNA-NS3h complex fluorescence interference counterscreen
# [14] = viability loss in pontine glioma line – cell-based, SU-DIPG-XXV, MIPE5.0, CellTiter-Glo, qHTS, dose response (AID 1347065; cut-off not given, nearly all actives have AC50 up to about 26 µM;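 note: cells exposed to compound for 48 hours before ATP readout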); details: CellTiter-Glo ATP luminescence
# [15] = blockers of cellular phospholipid synthesis – cell-based, LOPAC library, screen 4, primary screen (AID 1347384); details: animal cells, phospholipid biosynthesis inhibition screen; at 10 µM
# [16] = growth inhibition, single agents and combos, LFS_MB_1R, cell-based, cisplatin or BGB combos, synergistic combos for chromothripsis tumors (AID 1671452; in the data active = inhibition above about 80%;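 note: cells exposed for 96 hours before readout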); details: LFS_MB_1R medulloblastoma cells, stronger effect = higher value
# [17] = growth inhibition, MDA-MB-436, cell-based, BGB or cisplatin combos, synergistic combos for chromothripsis tumors (AID 1671458); details: MDA-MB-436 breast carcinoma growth inhibition, drug combinations, stronger effect = higher value;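 note: cells exposed for 96 hours; 0% = vehicle DMSO and 100% = killing by high DMSO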
# [18] = BT084 cell growth, single and combined drugs, ICGC_MB145, cisplatin and BGB IC40 combos (AID 1671461; in the data active = inhibition above about 80%;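 note: cells exposed to drugs for 96 hours; 0% = vehicle DMSO and 100% = high DMSO full killing control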); details: BT084 medulloblastoma cells, drug combinations, stronger effect = higher value
# [19] = RCMB18 cell growth, single agent and combined, cisplatin and BGB IC40 combos (AID 1671462; in the data active = inhibition above about 80%;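 note: cells exposed to compound for four days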); details: RCMB18 medulloblastoma cells, stronger effect = higher value
# [20] = CRL1545 cell growth, single agent and combined, cisplatin and BGB IC20 combos (AID 1671464; in the data active = inhibition above about 80%;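 note: cells exposed to compound for 96 hours before readout; 0% = vehicle DMSO and 100% = high DMSO killing control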); details: CRL1545 osteosarcoma cells, stronger effect = higher value
# [21] = measured here: combination with BGB IC40, at 0.05 µM
# [22] = measured here: combination with cisplatin, at 0.5 µM
# [23] = measured here: combination with cisplatin, at 5 µM
# [24] = measured here: BGB combination, at 0.5 µM
# [25] = measured here: BGB combination, at 5 µM
# [26] = measured here: cisplatin combination, at 0.5 µM
# [27] = measured here: cisplatin combination, at 5 µM
# [28] = cisplatin combination, at 0.5 µM
# [29] = measured here: BGB IC40 combination 0.05 uM, at 0.05 µM
# [30] = measured here: BGB IC40 combination, at 0.05 µM
# [31] = measured here: with BGB IC20 combination, at 0.5 µM
# [32] = measured here: with cisplatin IC20 combination, at 0.5 µM
compound,measurement,setting,value
CCN(CCO)CCCC(C)Nc1ccnc2cc(Cl)ccc12 (stereo not drawn),rescue above control,[1],-3.82
same,inclusion score,[2],1.5
same,aggregation suppression score,[3],1.3
same,outcome,[4],inactive
same,outcome,[5],inactive
same,outcome,[6],inactive
same,outcome,[7],inactive
same,outcome,[8],inactive
same,outcome,[9],inactive
same,outcome,[10],inactive
CC(C)NCC(O)c1ccc(O)c(O)c1 (stereo not drawn),rescue above control,[1],7.5
same,inclusion score,[2],2
same,aggregation suppression score,[3],1.28
same,survival,[11],4.58 (inactive) and 3.08 (inactive)
same,inhibition,[12],-3% (inactive)
same,fluorescence ratio (interference),[13],1 (inactive)
same,outcome,[4],inactive
same,AC50,[6],1.48 µM (active)
same,outcome,[14],inactive
same,outcome,[8],inactive
same,outcome,[9],inactive
same,outcome,[10],inactive
same,outcome,[15],inactive
Clc1cccc(Cl)c1NC1=NCCN1,rescue above control,[1],13.6
same,inclusion score,[2],2
same,aggregation suppression score,[3],1.85
same,survival,[11],20.8 (inactive)
same,inhibition,[12],-4% (inactive)
same,fluorescence ratio (interference),[13],1 (inactive)
same,outcome,[5],inactive
same,outcome,[6],inactive
same,outcome,[8],inactive
same,outcome,[15],inactive
CCC(C)(C)C(=O)O[C@H]1C[C@@H](C)C=C2C=C[C@H](C)[C@H](CC[C@@H]3C[C@@H](O)CC(=O)O3)[C@H]21,survival,[11],1.17 (inactive)
same,outcome,[5],inactive
same,AC50,[7],18.7 µM (active)
same,outcome,[10],inactive
NC12CC3CC(CC(C3)C1)C2,rescue above control,[1],-3.19
same,inclusion score,[2],2
same,aggregation suppression score,[3],1.59
same,survival,[11],4.42 (inactive)
same,inhibition,[12],-1% (inactive)
same,fluorescence ratio (interference),[13],0.9 (inactive)
same,outcome,[4],inactive
same,outcome,[8],inactive
same,outcome,[9],inactive
same,outcome,[10],inactive
same,outcome,[15],inactive
N=C(N)c1ccc(OCCCCCOc2ccc(C(=N)N)cc2)cc1,rescue above control,[1],0
same,aggregation suppression score,[3],0.265
same,survival,[11],0.583 (inactive)
same,outcome,[6],inactive
same,AC50,[14],11.8 µM (active)
same,outcome,[8],inactive
same,outcome,[15],inactive
c1ccc([C@H]2CN3CCSC3=N2)cc1,rescue above control,[1],-9.67
same,inclusion score,[2],1.5
same,aggregation suppression score,[3],1.54
same,survival,[11],17.8 (inactive) and 98.4 (inactive)
same,inhibition,[12],-1% (inactive)
same,fluorescence ratio (interference),[13],1 (inactive)
same,outcome,[4],inactive
same,outcome,[5],inactive
same,outcome,[6],inactive
same,outcome,[14],inactive
same,outcome,[9],inactive
same,outcome,[10],inactive
same,outcome,[15],inactive
CCCCCN=C(N)N/N=C/c1c[nH]c2ccc(OC)cc12,AC50,[4],13.2 µM (active)
same,outcome,[5],inactive
same,AC50,[14],14.8 µM (active)
same,outcome,[8],inactive
same,outcome,[10],inactive
c1ccc(CC2=NCCN2)cc1,rescue above control,[1],-6.48
same,inclusion score,[2],2
same,aggregation suppression score,[3],1.3
same,survival,[11],21.6 (inactive)
CN1C(C(=O)Nc2ccccn2)=C(O)c2ccccc2S1(=O)=O,rescue above control,[1],9.46
same,inclusion score,[2],2
same,aggregation suppression score,[3],0.134
same,survival,[11],20 (inactive)
same,inhibition,[12],-1% (inactive)
same,fluorescence ratio (interference),[13],1 (inactive)
same,outcome,[4],inactive
same,outcome,[5],inactive
same,outcome,[6],inactive
same,outcome,[14],inactive
same,outcome,[8],inactive
same,outcome,[9],inactive
same,outcome,[10],inactive
same,outcome,[15],inactive
CC[C@H](C)C(=O)O[C@H]1C[C@@H](C)C=C2C=C[C@H](C)[C@H](CC[C@@H]3C[C@@H](O)CC(=O)O3)[C@H]21,rescue above control,[1],-2.24
same,aggregation suppression score,[3],0.603
same,survival,[11],2.08 (inactive)
same,outcome,[5],inactive
same,outcome,[14],inactive
same,outcome,[8],inactive
same,outcome,[10],inactive
Oc1ccc(/C=C/c2cc(O)cc(O)c2)cc1,survival,[11],13.8 (inactive)
same,inhibition,[12],-3% (inactive)
same,fluorescence ratio (interference),[13],1 (inactive)
same,outcome,[6],inactive
same,outcome,[8],inactive
same,outcome,[9],inactive
same,outcome,[15],inactive
O=C1CCC(N2C(=O)c3ccccc3C2=O)C(=O)N1 (stereo not drawn),rescue above control,[1],21.9
same,inclusion score,[2],2
same,aggregation suppression score,[3],1.48
same,survival,[11],19.2 (inactive)
same,inhibition,[12],-6% (inactive)
same,fluorescence ratio (interference),[13],1 (inactive)
same,outcome,[5],inactive
same,outcome,[7],inactive
same,outcome,[8],inactive
same,outcome,[9],inactive
same,outcome,[10],inactive
same,outcome,[15],inactive
Nc1nc2c(ncn2COCCO)c(=O)[nH]1,rescue above control,[1],0.24
same,inclusion score,[2],2
same,aggregation suppression score,[3],1.27
same,survival,[11],18.2 (inactive)
same,inhibition,[12],-2% (inactive)
same,fluorescence ratio (interference),[13],1 (inactive)
same,outcome,[4],inactive
same,outcome,[5],inactive
same,outcome,[6],inactive
same,outcome,[7],inactive
same,outcome,[14],inactive
same,outcome,[9],inactive
same,outcome,[10],inactive
same,outcome,[15],inactive
same,inhibition,[16]; at 0.5 µM,-33.9% (inactive) and -12.8% (inactive)
same,inhibition,[16]; [21],-30% and -19.3%
same,inhibition,[16]; [22],-22.8% and -6.62%
same,inhibition,[16]; [23],-40.1% and -62.2%
same,inhibition,[17]; at 0.5 µM,-28.5% (inactive) and -3.5% (inactive)
same,inhibition,[17]; [24],-28% and -11%
same,inhibition,[17]; [25],-21.3% and -10.7%
same,inhibition,[17]; [26],-47.5% and -0.282%
same,inhibition,[17]; [27],-36.3% and -17.4%
same,inhibition,[18]; at 0.5 µM,-21.3% (inactive) and -1.95% (inactive)
same,inhibition,[18]; [28],-12.5% and -17.2%
same,inhibition,"[18]; cisplatin combination, at 5 µM",-6.79% and -8.03%
same,inhibition,[18]; [29],-1.08% and -21.3%
same,inhibition,"[18]; single agent, at 5 µM",-0.642% and -9.5%
same,inhibition,[19]; at 0.5 µM,-24.6% (inactive) and -1.99% (inactive)
same,inhibition,"[19]; cisplatin combo, at 5 µM",-16.8% and -20.6%
same,inhibition,[19]; [30],-28.4% and 4.2%
same,inhibition,[19]; [22],-35.4% and 12.7%
same,inhibition,"[19]; single agent, at 5 µM",-21.5% and -6.99%
same,inhibition,[20]; at 0.5 µM,-37.7% (inactive) and -21.2% (inactive)
same,inhibition,[20]; [31],-17.4% and -24.8%
same,inhibition,[20]; [32],-51.3% and -21.4%
same,inhibition,"[20]; single agent, at 0.05 µM",-59.2% and 3.53%
same,inhibition,"[20]; single agent, at 5 µM",-38.1% and -22.9%
CCN(CC)CCCC(C)Nc1c2ccc(Cl)cc2nc2ccc(OC)cc12 (stereo not drawn),rescue above control,[1],26.7
same,aggregation suppression score,[3],1.04
same,inhibition,[12],1% (inactive)
same,fluorescence ratio (interference),[13],1 (inactive)
same,AC50,[4],8.33 µM (active)
same,AC50,[14],11.8 µM (active)
same,AC50,[9],11.8 µM (active)
same,outcome,[15],inactive
same,inhibition,[16]; at 0.5 µM,3.87% (inactive)
same,inhibition,[16]; [21],-25.2%
same,inhibition,[16]; [22],4.45%
same,inhibition,[16]; [23],100%
same,inhibition,[17]; at 0.5 µM,4.39% (inactive)
same,inhibition,[17]; [24],-0.472%
same,inhibition,[17]; [25],95.8%
same,inhibition,[17]; [26],-17.3%
same,inhibition,[17]; [27],98%
same,inhibition,[18]; at 0.5 µM,1.42% (inactive)
same,inhibition,[18]; [28],-5.45%
same,inhibition,"[18]; cisplatin combination, at 5 µM",99.5%
same,inhibition,[18]; [29],-3.72%
same,inhibition,"[18]; single agent, at 5 µM",105%
same,inhibition,[19]; at 0.5 µM,-4.03% (inactive)
same,inhibition,"[19]; cisplatin combo, at 5 µM",92.9%
same,inhibition,[19]; [30],-9.76%
same,inhibition,[19]; [22],-29.6%
same,inhibition,"[19]; single agent, at 5 µM",73.4%
same,inhibition,[20]; at 0.5 µM,9.17% (inactive)
same,inhibition,[20]; [31],-5.37%
same,inhibition,[20]; [32],14.5%
same,inhibition,"[20]; single agent, at 0.05 µM",-8.93%
same,inhibition,"[20]; single agent, at 5 µM",99.9%
CCN(CC)CCCC(C)Nc1ccnc2cc(Cl)ccc12 (stereo not drawn),rescue above control,[1],4.09
same,inclusion score,[2],2
same,aggregation suppression score,[3],1.49
same,survival,[11],6.67 (inactive)
same,inhibition,[12],-3% (inactive)
same,fluorescence ratio (interference),[13],1 (inactive)
same,AC50,[5],0.00833 µM (active)
same,outcome,[14],inactive
same,outcome,[9],inactive
same,outcome,[10],inactive
same,outcome,[15],inactive
